PubChem BioAssay (Tox21)
Values without a mark were called inactive. Inconclusive results are not listed. Where a call stands in place of a potency, no number is given. Activity calls are given as the source filed them. Unless noted, calls come from the whole dose curve.

Key:
[1] = qHTS assay to identify small molecule agonists of the sonic hedgehog signaling (Shh) pathway (AID 1259368);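 note: NIH/3T3-derived 3T3Gli1-Luc cells carrying a stable Gli1-driven firefly luciferase reporter; series mostly up to about 92 µM; nearly all actives have a fitted effect of over 15% in size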
Procedure, shortened: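 3T3Gli1-Luc (NIH/3T3 clone, stable Gli1-Luc); 4 hr pre-incubation, then cpd in DMSO 24 hr, 37 C/5% CO2; luciferase reagent 30 min RT; luminescence.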

[2] = qHTS assay to identify small molecule antagonists of the sonic hedgehog signaling (Shh) pathway (AID 1259369); note: nearly all actives have a fitted effect of over 45% in size
Procedure, shortened: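 3T3Gli1-Luc, conditioned-medium-stimulated, 24hr cpd, 37C/5% CO2; Gli1-driven firefly Luc luminescence after 30min RT with luciferase reagent. Cells plated 4hr before cpd.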

[3] = target: Estrogen receptor beta (Homo sapiens) (UniProt Q92731); assay: qHTS assay to identify small molecule agonists of the estrogen receptor beta (ER-beta) signaling pathway (AID 1259377; active = well fitted activation curve with a large enough effect in the signal ratio in the repeat runs, not every such curve was filed as active; the % refers to the signal ratio)
Procedure, shortened: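 qHTS in ER-beta-UAS-bla HEK293T cells: 6 hr settling, then 16 hr compound at 37C, then LiveBLAzer substrate 2 h at RT before fluorescence reading.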

[4] = target: Estrogen receptor beta (Homo sapiens) (UniProt Q92731); assay: qHTS assay to identify small molecule antagonists of the estrogen receptor beta (ER-beta) signaling pathway (AID 1259378; active = well fitted inhibition curve with a large enough effect in the signal ratio in the repeat runs, not every such curve was filed as active; the % refers to the signal ratio)
Procedure, shortened: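 ER-beta-UAS-bla HEK293T (GripTite) cells in 2% charcoal-stripped FBS medium were preincubated 6 hr at 37C, dosed with compound, then stimulated with 1 nM E2 (final) for 16 hr; beta-lactamase reporter read by B/G FRET fluorescence after 2 hr substrate loading.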

[5] = qHTS assay to identify small molecule agonists of the androgen receptor (AR) signaling pathway in the presence of an antagonist - cell viability counter screen (AID 1259379; active = well fitted curve in the direction sought with a large enough effect in the repeat runs; an effect the other way counts as inactive or inconclusive;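 note: MDA-kb2 human breast cancer cells carrying an MMTV luciferase reporter; series mostly up to about 92 µM; nearly all actives have a fitted effect of over 25% in size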)
Procedure, shortened: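 Cells: MDA-kb2 (MMTV-luc, AR and GR elements), 3,000/well, 5 hr settle. Added: nilutamide 3.0uM final, then compounds (15 conc.). Incubation: 16 hr, 37C, no CO2. Read-out: CellTiter-Fluor, 1 hr, fluorescence.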

[6] = qHTS assay to identify small molecule agonists of the estrogen receptor beta (ER-beta) signaling pathway - cell viability counter screen (AID 1259380; active = well fitted curve in the direction sought with a large enough effect in the repeat runs; an effect the other way counts as inactive or inconclusive; note: nearly all actives have a fitted effect of over 30% in size)
Procedure, shortened: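 HEK293T ER-beta-UAS-bla; 2% CS-FBS; 6 hr pre-plate, 16 hr cpd at 37C/5% CO2; LiveBLAzer read first, then CellTiter-Glo 30 min RT, luminescence.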

[7] = qHTS assay to identify small molecule antagonists of the estrogen receptor beta (ER-beta) signaling pathway - cell viability counter screen (AID 1259382; active = well fitted curve in the direction sought with a large enough effect in the repeat runs; an effect the other way counts as inactive or inconclusive; note: series mostly up to about 92 µM; nearly all actives have a fitted effect of over 55% in size)
Procedure, shortened: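 Cells: ER-beta-UAS-bla HEK293T, 2,000/well, 2% CS-FBS, 6 hr settle. Cpd + E2 (1nM final), 16 hr, 37C/5% CO2. Bla FRET substrate 2 hr RT, then CellTiter-Glo 30 min RT, luminescence.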

[8] = target: Estrogen receptor (Homo sapiens) (UniProt P03372); assay: qHTS assay to identify small molecule agonists of the estrogen receptor alpha (ER-alpha) signaling pathway in the presence of an antagonist (AID 1259383); note: top concentration of the series differs between compounds; nearly all actives have a fitted effect of over 15% in size
Procedure, shortened: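 VM7Luc4E2, endog. ER-alpha + 4×ERE-luc; charcoal-stripped FBS, phenol red-free, 5 d; 24hr plating; +10.0nM ICI-182,780 (final); cpds 15 conc, 22hr, 37C/5% CO2; ONE-Glo luminescence.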

[9] = qHTS assay to identify small molecule agonists or antagonists of the thyroid stimulating hormone receptor (TSHR) signaling pathway - wild type cell line counter screen (AID 1259384)
Procedure, shortened: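 Wild-type HEK293 cells were plated 18 h at 37 C/5% CO2, pin-dosed with compound plus Ro20-1724 medium, held 30 min at room temperature, then given cAMP-d2 and anti-cAMP-cryptate; fluorescence was read after 1 h. Fifteen concentrations, triplicate.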

[10] = target: Thyrotropin receptor (Homo sapiens) (UniProt P16473); assay: qHTS assay to identify small molecule antagonists of the thyroid stimulating hormone receptor (TSHR) signaling pathway (AID 1259385); note: nearly all actives have a fitted effect of over 20% in size
Procedure, shortened: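 TSHR-HEK293 cells were plated and held 18 h at 37C/5% CO2, then given compound plus Ro20-1724 and stimulated with TSH at 1.5 ng/mL final. After 30 min at room temperature, cAMP was detected with cAMP-d2/anti-cAMP-cryptate (1 h) by fluorescence.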

[11] = qHTS assay to identify small molecule agonists of the estrogen receptor alpha (ER-alpha) signaling pathway in the presence of an antagonist - cell viability counter screen (AID 1259386; active = well fitted curve in the direction sought with a large enough effect in the repeat runs; an effect the other way counts as inactive or inconclusive;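 note: series mostly up to about 92 µM; cells exposed to compounds for 22 h at 37 °C before the viability read; nearly all actives have a fitted effect of over 30% in size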)
Procedure, shortened: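 VM7Luc4E2, stripped-serum pre-culture 5 d; 24hr plating; +ICI-182,780 10.0nM final; cpds 15 conc, 22hr, 37C/5% CO2; CellTiter-Fluor added at 21hr, fluorescence 1hr later.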

[12] = target: Progesterone receptor (Homo sapiens) (UniProt P06401); assay: qHTS assay to identify small molecule agonists of the progesterone receptor (PR) signaling pathway (AID 1346784); note: nearly all actives have a fitted effect of over 30% in size; note: potency is the fitted concentration of half-maximal effect
Procedure, shortened: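 Fluorescence from LiveBLAzer B/G FRET substrate cleavage (2 hr, RT) reported PR activation in PR-UAS-bla HEK 293T cells treated 16 hr at 37C/5% CO2 with compounds; medium contained 2% charcoal-stripped FBS.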

[13] = target: Progesterone receptor (Homo sapiens) (UniProt P06401); assay: qHTS assay to identify small molecule antagonists of the progesterone receptor (PR) signaling pathway (AID 1346795; active = well fitted inhibition curve with a large enough effect in the signal ratio in the repeat runs, not every such curve was filed as active; the % refers to the signal ratio)
Procedure, shortened: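 Fluorescence intensity measured 2 hr after adding beta-lactamase FRET substrate to PR-UAS-bla HEK293T cells that had been co-treated 16 hr with compound and 1 nM R5020 (final concentration) in 2% charcoal-stripped FBS.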

[14] = qHTS assay to identify small molecule antagonists of the progesterone receptor (PR) signaling pathway - cell viability counter screen (AID 1346798; active = well fitted curve in the direction sought with a large enough effect in the repeat runs; an effect the other way counts as inactive or inconclusive; note: series mostly up to about 92 µM; nearly all actives have a fitted effect of over 50% in size)
Procedure, shortened: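 CellTiter-Glo luminescence; PR-UAS-bla HEK293T, 3,000 cells/well; compound + R5020, 16 hr, 37C/5% CO2; 30 min RT before read.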

[15] = qHTS assay to identify small molecule agonists of the progesterone receptor (PR) signaling pathway - cell viability counter screen (AID 1346799); note: nearly all actives have a fitted effect of over 45% in size
Procedure, shortened: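 In parallel with the beta-lactamase readout, cytotoxicity toward PR-UAS-bla HEK293T cells was measured by CellTiter-Glo luminescence following 16 hr compound incubation in 2% charcoal-stripped FBS medium.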

[16] = qHTS assay to identify small molecule antagonists of the TGF-beta/Smad signaling pathway - cell viability counter screen (AID 1346824; active = well fitted curve in the direction sought with a large enough effect in the repeat runs; an effect the other way counts as inactive or inconclusive; note: nearly all actives have a fitted effect of over 50% in size)
Procedure, shortened: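 SBE-bla HEK 293T cells were plated overnight at 37 C, then given compounds in DMSO plus TGF-beta1 (added as 0.25 ng/mL solution) for 5 hr. After the bla read, CellTiter-Glo was added to the same wells and luminescence read after 30 min at room temperature.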

[17] = qHTS assay to identify small molecule agonists of the TGF-beta/Smad signaling pathway - cell viability counter screen (AID 1346829; active = well fitted curve in the direction sought with a large enough effect in the repeat runs; an effect the other way counts as inactive or inconclusive; note: top concentration of the series differs between compounds; nearly all actives have a fitted effect of over 45% in size)
Procedure, shortened: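 Compound-treated SBE-bla HEK 293T cells (5 hr, 37 C) were assessed for viability with CellTiter-Glo in parallel with the reporter read.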

[18] = qHTS assay to identify small molecule agonists of the TGF-beta/Smad signaling pathway (AID 1346859; active = well fitted activation curve with a large enough effect in the signal ratio in the repeat runs, not every such curve was filed as active; the % refers to the signal ratio; note: series mostly up to about 77 µM)
Procedure, shortened: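 After overnight seeding, SBE-bla HEK 293T cells are dosed with compounds in DMSO and kept 5 hr at 37 C, 5% CO2. LiveBLAzer-type FRET substrate is then applied for 2 hr at room temperature.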

[19] = target: Androgen receptor (Homo sapiens) (UniProt P10275); assay: qHTS assay to identify small molecule agonists of the androgen receptor (AR) signaling pathway in the presence of an antagonist (AID 1259381); note: nearly all actives have a fitted effect of over 15% in size
Procedure, shortened: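 MDA-kb2 cells, 3,000/well, rested 5hr at 37C/0% CO2 → nilutamide 3.0uM final or buffer → compounds, 15 conc. → 16hr at 37C → ONE-Glo, 30min RT → luminescence.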

[20] = target: Thyrotropin-releasing hormone receptor (Homo sapiens) (UniProt P34981); assay: qHTS assay to identify small molecule antagonists of the thyrotropin-releasing hormone receptor (TRHR) signaling pathway (AID 1346877; active = well fitted inhibition curve with a large enough effect in the repeat runs, not every such curve was filed as active; note: series mostly up to about 51 µM)
Procedure, shortened: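 Intracellular calcium fluorescence, read kinetically every second over 3 min, reports TRH-evoked signalling in HEK293 cells carrying TRHR. Test compounds were added 5 min ahead of a 1 nM TRH challenge.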

Chain of Thyrotropin receptor (Homo sapiens) (P16473 whole entry, looked up): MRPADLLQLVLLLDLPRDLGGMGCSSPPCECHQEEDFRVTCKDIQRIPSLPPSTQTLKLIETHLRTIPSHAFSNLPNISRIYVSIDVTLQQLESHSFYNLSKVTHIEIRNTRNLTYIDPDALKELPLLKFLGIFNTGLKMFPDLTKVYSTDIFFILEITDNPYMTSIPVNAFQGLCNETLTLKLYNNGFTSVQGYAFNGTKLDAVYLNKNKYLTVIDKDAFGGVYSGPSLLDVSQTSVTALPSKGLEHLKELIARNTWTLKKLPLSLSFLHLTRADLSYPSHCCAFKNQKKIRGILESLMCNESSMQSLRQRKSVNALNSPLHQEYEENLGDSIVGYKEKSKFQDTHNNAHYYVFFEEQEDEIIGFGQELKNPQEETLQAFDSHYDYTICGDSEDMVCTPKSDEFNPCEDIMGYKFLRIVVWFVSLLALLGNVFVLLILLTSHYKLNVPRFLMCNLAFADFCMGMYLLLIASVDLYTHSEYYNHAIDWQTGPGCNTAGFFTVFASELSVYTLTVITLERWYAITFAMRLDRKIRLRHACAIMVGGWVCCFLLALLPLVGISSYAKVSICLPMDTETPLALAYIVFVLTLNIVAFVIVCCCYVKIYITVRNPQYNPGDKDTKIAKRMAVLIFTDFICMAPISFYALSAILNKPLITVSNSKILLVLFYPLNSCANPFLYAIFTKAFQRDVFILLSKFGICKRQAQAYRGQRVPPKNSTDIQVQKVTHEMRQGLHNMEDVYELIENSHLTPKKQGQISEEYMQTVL
Chain of Progesterone receptor (Homo sapiens) (P06401 whole entry, looked up): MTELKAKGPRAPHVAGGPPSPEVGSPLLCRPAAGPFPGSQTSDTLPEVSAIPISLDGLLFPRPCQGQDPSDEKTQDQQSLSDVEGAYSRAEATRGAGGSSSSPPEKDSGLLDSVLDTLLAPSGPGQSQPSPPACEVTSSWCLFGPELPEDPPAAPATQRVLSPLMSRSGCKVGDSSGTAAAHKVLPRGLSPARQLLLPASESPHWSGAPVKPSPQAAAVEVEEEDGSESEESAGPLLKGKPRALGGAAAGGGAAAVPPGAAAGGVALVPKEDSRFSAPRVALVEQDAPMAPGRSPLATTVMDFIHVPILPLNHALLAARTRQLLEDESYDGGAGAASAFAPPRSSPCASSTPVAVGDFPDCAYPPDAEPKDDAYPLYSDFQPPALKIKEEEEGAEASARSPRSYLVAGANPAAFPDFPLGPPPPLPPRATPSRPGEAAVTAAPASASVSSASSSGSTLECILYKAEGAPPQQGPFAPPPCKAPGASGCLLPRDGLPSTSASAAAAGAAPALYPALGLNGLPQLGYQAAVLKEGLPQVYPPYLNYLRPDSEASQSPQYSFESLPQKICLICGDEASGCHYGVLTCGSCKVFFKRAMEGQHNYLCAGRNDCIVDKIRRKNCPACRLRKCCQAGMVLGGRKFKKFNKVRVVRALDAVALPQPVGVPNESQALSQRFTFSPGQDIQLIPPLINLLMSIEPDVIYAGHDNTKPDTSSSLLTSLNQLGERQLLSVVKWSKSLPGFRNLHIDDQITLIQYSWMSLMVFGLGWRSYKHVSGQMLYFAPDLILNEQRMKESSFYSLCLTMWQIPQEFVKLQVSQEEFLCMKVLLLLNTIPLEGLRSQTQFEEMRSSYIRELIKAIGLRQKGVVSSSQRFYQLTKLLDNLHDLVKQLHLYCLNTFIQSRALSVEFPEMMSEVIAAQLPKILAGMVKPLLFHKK
Chain of Estrogen receptor beta (Homo sapiens) (Q92731 whole entry, looked up): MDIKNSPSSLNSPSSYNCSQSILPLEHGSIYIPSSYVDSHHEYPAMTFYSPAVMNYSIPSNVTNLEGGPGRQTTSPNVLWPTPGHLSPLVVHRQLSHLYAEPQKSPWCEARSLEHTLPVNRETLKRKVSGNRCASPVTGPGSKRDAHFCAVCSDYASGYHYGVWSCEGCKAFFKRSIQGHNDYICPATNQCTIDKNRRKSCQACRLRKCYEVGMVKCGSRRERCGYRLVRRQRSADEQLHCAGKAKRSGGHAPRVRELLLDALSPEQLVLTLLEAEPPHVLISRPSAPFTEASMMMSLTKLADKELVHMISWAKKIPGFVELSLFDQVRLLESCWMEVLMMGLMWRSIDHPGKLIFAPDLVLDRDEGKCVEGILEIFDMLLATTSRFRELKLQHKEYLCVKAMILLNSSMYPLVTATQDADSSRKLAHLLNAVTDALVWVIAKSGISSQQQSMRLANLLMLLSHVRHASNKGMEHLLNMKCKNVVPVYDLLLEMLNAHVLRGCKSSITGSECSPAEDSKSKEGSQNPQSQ
Chain of Estrogen receptor (Homo sapiens) (P03372 whole entry, looked up): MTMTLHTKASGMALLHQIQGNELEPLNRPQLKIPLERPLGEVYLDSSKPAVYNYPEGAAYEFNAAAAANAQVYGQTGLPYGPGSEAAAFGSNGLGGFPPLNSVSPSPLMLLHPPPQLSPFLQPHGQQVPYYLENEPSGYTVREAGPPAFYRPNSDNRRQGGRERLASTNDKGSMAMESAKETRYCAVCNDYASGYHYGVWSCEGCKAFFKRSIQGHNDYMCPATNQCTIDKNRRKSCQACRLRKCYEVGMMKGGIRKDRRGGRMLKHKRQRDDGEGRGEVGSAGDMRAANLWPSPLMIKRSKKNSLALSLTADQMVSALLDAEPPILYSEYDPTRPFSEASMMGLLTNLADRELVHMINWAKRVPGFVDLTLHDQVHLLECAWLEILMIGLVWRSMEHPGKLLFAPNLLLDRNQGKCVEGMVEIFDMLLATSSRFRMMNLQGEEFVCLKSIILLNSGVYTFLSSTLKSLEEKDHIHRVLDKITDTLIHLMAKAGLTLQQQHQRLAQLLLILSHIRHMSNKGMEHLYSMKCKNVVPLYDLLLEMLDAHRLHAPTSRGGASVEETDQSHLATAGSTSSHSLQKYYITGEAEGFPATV
Chain of Androgen receptor (Homo sapiens) (P10275 whole entry, looked up): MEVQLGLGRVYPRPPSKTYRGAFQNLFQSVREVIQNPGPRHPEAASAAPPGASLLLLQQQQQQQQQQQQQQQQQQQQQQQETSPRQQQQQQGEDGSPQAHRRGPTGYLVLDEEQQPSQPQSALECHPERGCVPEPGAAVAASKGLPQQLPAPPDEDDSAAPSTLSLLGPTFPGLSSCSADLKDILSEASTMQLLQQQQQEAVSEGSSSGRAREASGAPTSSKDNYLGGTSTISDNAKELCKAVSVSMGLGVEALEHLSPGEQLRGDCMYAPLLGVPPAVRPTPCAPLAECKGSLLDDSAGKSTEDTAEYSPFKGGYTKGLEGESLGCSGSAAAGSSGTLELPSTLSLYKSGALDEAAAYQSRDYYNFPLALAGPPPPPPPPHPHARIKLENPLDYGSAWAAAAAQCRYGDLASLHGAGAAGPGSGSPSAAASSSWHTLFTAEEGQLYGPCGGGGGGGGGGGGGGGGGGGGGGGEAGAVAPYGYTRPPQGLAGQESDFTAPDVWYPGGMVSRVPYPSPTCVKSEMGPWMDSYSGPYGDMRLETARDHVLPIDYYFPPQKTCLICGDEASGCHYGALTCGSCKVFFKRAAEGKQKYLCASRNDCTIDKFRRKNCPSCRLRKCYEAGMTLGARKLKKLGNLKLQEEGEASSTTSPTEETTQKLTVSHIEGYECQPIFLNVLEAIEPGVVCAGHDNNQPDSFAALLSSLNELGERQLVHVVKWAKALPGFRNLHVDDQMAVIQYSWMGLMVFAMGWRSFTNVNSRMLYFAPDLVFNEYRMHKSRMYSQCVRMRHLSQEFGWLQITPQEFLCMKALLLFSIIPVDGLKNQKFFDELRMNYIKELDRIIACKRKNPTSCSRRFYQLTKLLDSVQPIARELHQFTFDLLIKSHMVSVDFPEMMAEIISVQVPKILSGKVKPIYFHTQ
Chain of Thyrotropin-releasing hormone receptor (Homo sapiens) (P34981 whole entry, looked up): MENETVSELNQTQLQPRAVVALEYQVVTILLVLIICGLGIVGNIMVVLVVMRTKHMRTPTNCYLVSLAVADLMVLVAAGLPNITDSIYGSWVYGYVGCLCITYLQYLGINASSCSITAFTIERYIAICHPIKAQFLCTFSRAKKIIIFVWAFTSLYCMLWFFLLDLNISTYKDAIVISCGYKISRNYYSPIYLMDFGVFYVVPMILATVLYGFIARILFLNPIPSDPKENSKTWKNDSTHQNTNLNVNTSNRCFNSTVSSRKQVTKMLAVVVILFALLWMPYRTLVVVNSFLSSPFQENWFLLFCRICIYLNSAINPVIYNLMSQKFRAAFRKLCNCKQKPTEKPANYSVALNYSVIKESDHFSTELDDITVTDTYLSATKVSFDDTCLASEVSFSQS

SMILES	Potency [1]	Potency [2]	outcome [3]	Potency [4]	Potency [5]	Potency [6]	outcome [7]	Potency [8]	outcome [9]	Potency [10]	Potency [11]	Potency [12]	Potency [13]	Potency [14]	Potency [15]	outcome [16]	outcome [17]	outcome [18]	Potency [19]	outcome [20]
CCOC(=O)C(Br)c1ccccc1 (stereo unspecified)	inactive	inactive	inactive	inactive	inactive	inactive	inactive	inactive	inactive	inactive	inactive	inactive	inactive	inactive	inactive	inactive	inactive	inactive		
CN1CCN(N)CC1	inactive	inactive	inactive	inactive	inactive	inactive	inactive	inactive	inactive	inactive	inactive	inactive	inactive	inactive	inactive	inactive		inactive	inactive	
NNS(=O)(=O)c1ccc(Oc2ccc(S(=O)(=O)NN)cc2)cc1	inactive	inactive	inactive	inactive	inactive	inactive	inactive	inactive	inactive	inactive	inactive	inactive	inactive	inactive		inactive	inactive	inactive		
CN(C)Cc1ccccc1	inactive	inactive	inactive	inactive	inactive	inactive	inactive		inactive	inactive	inactive	inactive	inactive		inactive	inactive	inactive	inactive	inactive	inactive
CCOc1ccc(NC(N)=O)cc1	inactive	inactive	inactive	inactive	inactive	inactive	inactive	inactive	inactive	inactive	inactive	inactive	inactive	inactive	inactive	inactive	inactive	inactive		inactive
CC1=CC(=O)CC(C)(C)C1=O	inactive	inactive	inactive	inactive	inactive	inactive	inactive	inactive	inactive	inactive	inactive	inactive		inactive	inactive	inactive	inactive	inactive		
C=CCCC=C	inactive	inactive	inactive	inactive	inactive	inactive	inactive	inactive	inactive	inactive	inactive	19.9 µM (active)		inactive	inactive	inactive	inactive	inactive		
Cc1cc(S(=O)(=O)O)c(N)cc1Cl	inactive	inactive	inactive	inactive	inactive	inactive	inactive	inactive			inactive	inactive	inactive	inactive	inactive	inactive	inactive	inactive	inactive	
CC(=O)O[C@H]1CC[C@@]2(C)C(=CC[C@@H]3[C@@H]2CC[C@]2(C)C(C(C)=O)=CC[C@@H]32)C1	inactive	inactive	inactive	inactive	inactive	inactive	inactive	inactive	inactive		inactive			inactive	inactive	inactive	inactive		inactive	inactive
CCN[C@H]1CN(CCCOC)S(=O)(=O)c2sc(S(N)(=O)=O)cc21	inactive	inactive	inactive	inactive	inactive	inactive	inactive	inactive	inactive	inactive	inactive		inactive	inactive	inactive	inactive	inactive	inactive		inactive
CCOC(=O)[C@H](CCc1ccccc1)N[C@@H](C)C(=O)N1Cc2cc(OC)c(OC)cc2C[C@H]1C(=O)O	inactive	inactive	inactive	inactive	inactive	inactive	inactive	inactive	inactive	inactive	inactive	inactive		inactive	inactive	inactive	inactive	inactive		inactive
COc1cc(C)ccc1C(C)C	inactive	inactive	inactive	inactive	inactive	inactive	inactive	inactive	inactive	inactive	inactive	inactive	inactive	inactive	inactive	inactive		inactive		inactive
CC(=O)N(CC(O)CN(C(C)=O)c1c(I)c(C(=O)NCC(O)CO)c(I)c(C(=O)NCC(O)CO)c1I)c1c(I)c(C(=O)NCC(O)CO)c(I)c(C(=O)NCC(O)CO)c1I (stereo unspecified)	inactive	inactive	inactive	inactive	inactive	inactive	inactive	inactive	inactive	inactive	inactive	inactive	inactive	inactive	inactive	inactive	inactive	inactive		inactive
O=C(Cl)c1cccc([N+](=O)[O-])c1	inactive	inactive	inactive	inactive	inactive	inactive	inactive	inactive	inactive	inactive	inactive	inactive	inactive	inactive	inactive	inactive	inactive	inactive		
CCN(CC)CC1CCCCN1CC(=O)N1c2ccccc2C(=O)Nc2cccnc21 (stereo unspecified)	inactive	inactive	inactive	inactive	inactive	inactive	inactive	inactive	inactive	inactive	inactive	inactive		inactive	inactive	inactive	inactive	inactive		inactive
